# From PubChem BioAssay AID1628 (Sanford-Burnham Center for Chemical Genomics, 2009)
# In all, about 190,000 compounds went through this assay and about 930 (0.49%) were called active.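 Rule for the calls: active = z-score of insulin promoter reporter brightness in nuclei below -3 at 5 µM, with at least 500 cells counted; inconclusive = wells with under 500 cells, flagged as toxic or sparse; inactive = the rest.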 The list shows a part of the results. Entries with a potency or affinity are not part of this list.
# Test: insulin promoter down-regulators in MIN6 cells, imaging, high-content screening, mouse beta cells (AID 1628)
# Conditions: MIN6 insulin promoter GFP reporter, at 5 µM, hits give low values
row,Structure (SMILES),z-score
1,CCOC(=O)c1ccc(NC(=O)C2CC2)cc1,-4.4 (active)
2,CC(C)(C)c1nc(NC(=O)Nc2ccccc2)sc1Br,-4.02 (active)
3,Cc1cc(Cl)ccc1OCC(=O)OCC(=O)Nc1ccc(F)c([N+](=O)[O-])c1,-5.99 (active)
4,COc1ccc2nc(SCC(=O)Nc3ccc(S(=O)(=O)N4CCCC4)cc3)c(C#N)cc2c1,3.47 (inactive)
5,Cc1ccc(C)c(Cn2c(C)nc3c(sc(=S)n3-c3ccccc3)c2=O)c1,2.17 (inactive)
6,Cc1cc(NC(=O)c2cccc(S(=O)(=O)N3CCCCCC3)c2)n(-c2ccccn2)n1,-3.67 (active)
7,O=C(O)c1cc(-c2ccc(/C=C3/SC(=S)N(Cc4ccccc4)C3=O)o2)ccc1Cl,4.28 (inactive)
8,Cc1nc(NC(=O)COC(=O)CCS(=O)(=O)c2ccccc2Cl)c(Cl)cc1Cl,4.24 (inactive)
9,CCOC(=O)c1c(NC(=O)COC(=O)c2cc(OC)c(OC)cc2[N+](=O)[O-])sc(C)c1C,-7.34 (active)
10,C/C(=N\S(=O)(=O)c1ccc(C)cc1)N1CCN(S(=O)(=O)c2ccccc2)C1,3.52 (inactive)
11,CCOC(=O)c1sc(=S)n(-c2ccccc2)c1N(C(C)=O)C(C)=O,1.57 (inactive)
12,Cc1cc(N/N=C/c2ccc([N+](=O)[O-])o2)nc2ccccc12,8.56 (inactive)
13,O=c1[nH]c(/C=C/c2ccccc2OC(F)F)nc2c1cnn2-c1ccccc1,3.2 (inactive)
14,COc1ccc(C(=O)Nc2ccc3nc(C)sc3c2)cc1OC,1.51 (inactive)
15,Cc1nn(C)c(C)c1S(=O)(=O)N(CC(=O)Nc1nccs1)c1ccc(C(C)C)cc1,3.98 (inactive)
16,Cc1nc2c(oc3ccccc32)c(=O)o1,4.23 (inactive)
17,Cc1cc(N2CCCC2)ccc1/C=C1\NC(=S)N(C)C1=O,10.4 (inactive)
18,COC(=O)CCC(NC(=O)c1cc(C)oc1C)C(=O)OC (stereo not given),0.79 (inactive)
19,OC(CNCC1CCCO1)COc1ccc(OCC(O)CNCC2CCCO2)cc1 (stereo not given),1.04 (inactive)
20,COc1cc(NC(=O)c2ccccc2)c(OC)cc1NC(=O)CN1CCOCC1,-3.01 (active)
21,CC1CCCc2sc3nc(NCc4ccco4)n4ncnc4c3c21 (stereo not given),-3.54 (active)
22,CC(C)Cn1cnc2c1c(=O)n(C)c(=O)n2C,-0.43 (inactive)
23,CCN(CC)C(=O)c1sc(NC(=O)c2ccncc2)c(C(=O)OC)c1C,-4.37 (active)
24,COc1cccc(NC(=O)Cn2c(SCC(=O)N3CCOCC3)nc3ccccc32)c1,-4.09 (active)
25,Oc1c(C(c2ccccn2)N2CCCCC2)cc(Cl)c2cccnc12 (stereo not given),-5.13 (active)

row,Structure (SMILES),z-score
1,COc1cc2c(cc1OC)C1=CC(=O)C(=O)N1C(C)(C)C2,6.34 (inactive)
2,CCN(CC)c1ccc(/C=C(/C#N)C(=O)NC(C)C)o1,6.43 (inactive)
3,CCCNC(=O)Cc1cc(=O)[nH]c(=O)[nH]1,-3.04 (active)
4,COc1cc(-c2noc(C3CCCN(S(=O)(=O)c4cccc(Cl)c4)C3)n2)cc(OC)c1OC (stereo not given),-3.23 (active)
5,Cn1c(=O)n(C)c2cc(NC(=O)COc3ccc(Cl)cc3)ccc21,3.02 (inactive)
6,CCCS(=O)(=O)NCCc1cc2ccc(C)cc2[nH]c1=O,0.95 (inactive)
7,CN(C)c1ccc(/C=C2\N=C(c3ccc(Cl)c([N+](=O)[O-])c3)NC2=O)cc1,4.65 (inactive)
8,CC1CCc2c(C(=O)N3CCN(S(=O)(=O)c4cccs4)CC3)csc2C1 (stereo not given),-3.81 (active)
9,CCOc1ccc2[nH]c(=O)c(CN(CCc3ccccc3)C(=O)N3CCOCC3)cc2c1,5.49 (inactive)
10,N#Cc1c(NC(=O)CCCN2C(=O)c3ccccc3C2=O)oc(-c2ccccc2)c1-c1ccccc1,-0.48 (inactive)
11,Cc1ccc(C(=O)COC(=O)CNC(=O)c2ccc(N3C(=O)c4ccccc4C3=O)cc2)cc1C,-3.38 (active)
12,CS(=O)(=O)Nc1ccc(C(=O)Nc2ccccc2C(=O)N2CCCC2)cc1,-4.1 (active)
13,NC(=O)c1c[nH]c2ccccc12,-0.45 (inactive)
14,Cc1cc(N2C(=O)c3ccccc3C2=O)n(C)n1,3.77 (inactive)
15,CCOC(=O)c1sc2nc(CSc3ccccc3Cl)[nH]c(=O)c2c1C,1.87 (inactive)
16,COC(=O)c1[nH]c2cccc(Cl)c2c1NC(=O)CN(C)C1CCCCC1,3.5 (inactive)
17,C/C=C/c1ccc(OCCCN2C(=O)NC(C)(C)C2=O)c(OC)c1,-0.86 (inactive)
18,Cc1sc(-n2c(C)cc(/C=N/n3cnnc3)c2C)c(C#N)c1C,-4.46 (active)
19,CC1=C(C(=O)OCc2ccccc2)C(c2ccccc2)NC(=O)N1CCCCCC(=O)O (stereo not given),-5.52 (active)
20,N#C/C(=C/c1ccc(N2CCOCC2)o1)c1ccc(Br)cc1,10 (inactive)
21,Cn1ncc2c1ncn1nc(CCc3ccccc3)nc21,3.58 (inactive)
22,CCNc1c(N)c(=O)oc2ccccc12,-0.02 (inactive)
23,COc1ccccc1NC(=O)c1ccc(-c2ccccc2[N+](=O)[O-])o1,1.05 (inactive)
24,CCC(=O)N1CCCc2cc(S(=O)(=O)N3CCN(c4ccccc4F)CC3)ccc21,-5.64 (active)
25,O=C(O)CCCC(=O)Nc1c(F)c(F)c(F)c(F)c1F,0.09 (inactive)

row,Structure (SMILES),z-score
1,N#C/C(=C/c1ccc(N2CCOCC2)o1)c1nc2ccccc2[nH]1,15 (inactive)
2,Cc1cccc2sc(NC(=O)C3CCCN(S(=O)(=O)c4cccc5nonc45)C3)nc12 (stereo not given),6.61 (inactive)
3,COc1cc(S(=O)(=O)N2CCOCC2)ccc1NC(=O)COC(=O)C12CC3CC(CC(C3)C1)C2,3.88 (inactive)
4,COc1ccc(-c2cc(=O)c3cc(OC)ccc3o2)cc1,-0.37 (inactive)
5,Cc1ccccc1C(=O)N1CCc2ccccc2C1,3.99 (inactive)
6,NCC12CC3CC(C1)CC(CN)(C3)C2,3.09 (inactive)
7,NC(=O)CC[C@@H]1NC(=O)[C@@H]2CCCN2C(=O)c2cc([N+](=O)[O-])cc(I)c2NCCCC[C@@H](C(=O)NC(CC(=O)O)C(N)=O)NC1=O (stereo not given in full),-4.71 (active)
8,Oc1c(C=NCc2ccc(F)cc2)[nH]c2ccc(Br)c(Cl)c12,4.06 (inactive)
9,CCOC(=O)c1ccc(NC(=O)COc2ccc(S(=O)(=O)NC(C)CC)cc2)cc1 (stereo not given),3.08 (inactive)
10,CCOc1cc([N+](=O)[O-])cc2c1C(=O)Nc1ccccc1O2,5.94 (inactive)
11,CCNC(=S)NS(=O)(=O)c1ccc(Cl)cc1,-3.8 (active)
12,NC(=S)N/N=C/c1cccc(O)c1O,-5.73 (active)
13,COc1ccc(-c2cc(C(=O)Nc3cc(S(=O)(=O)N4CCOCC4)ccc3N3CCOCC3)c3ccccc3n2)cc1,-3.45 (active)
14,CC1(C)Cc2c(c(N3CCOCC3)nc3sc4c(NCc5ccco5)nnnc4c23)CS1,-6.38 (active)
15,Nc1ccc(C(=O)N/N=C/c2sc(N3CCOCC3)nc2-c2ccccc2)cc1,-4.08 (active)
16,Cc1nn(-c2ccccc2)c(N2CCCC2)c1/C=N/n1cnc2scc(-c3ccccc3)c2c1=O,-3.26 (active)
17,CCOc1ccccc1N1CC(O)=C(c2nc3ccccc3s2)C1=N,-3.91 (active)
18,CCOC(=O)Cn1c(=N)n(CCOc2cccc(C)c2)c2ccccc21,-4.7 (active)
19,CCC(=O)Oc1ccc(C(=O)Nc2c[nH]c(=O)[nH]c2=O)cc1,-5 (active)
20,Cc1oc(C)c2c(=O)ccc3c(c12)OC(N)=C(C#N)C3c1ccc(F)cc1 (stereo not given),3.56 (inactive)
21,COc1ccc(Cl)cc1NC(=O)CN(C)C(=O)COc1ccccc1F,4.38 (inactive)
22,COc1ccc(Cl)cc1NC(=O)c1c(-c2ccccc2)noc1C,18 (inactive)
23,CCCCCn1nc(-c2ccccc2)c2nc3ccccc3nc21,4.99 (inactive)
24,Cc1ccc(C)c(NC(=S)N2CCCCCC2)c1,0.89 (inactive)
25,CC(Cc1c[nH]c2ccccc12)C(=O)O (stereo not given),0 (inactive)
